Experimental data reported in article PMC3218832.

Key:
Assay in all cases: protein binding microarray; high values mean tight binding
Details in all cases: dsDNA, one strand shown
RELARELA (p65 homodimer) = RELARELA (p65 homodimer) (Homo sapiens, UniProt Q04206 1-307)
p50p50 homodimer = p50p50 homodimer (Homo sapiens, UniProt P19838 7-356)
p52p52 homodimer = target: T1, p52p52 homodimer (Homo sapiens, UniProt Q00653 4-332)
T1 sequence: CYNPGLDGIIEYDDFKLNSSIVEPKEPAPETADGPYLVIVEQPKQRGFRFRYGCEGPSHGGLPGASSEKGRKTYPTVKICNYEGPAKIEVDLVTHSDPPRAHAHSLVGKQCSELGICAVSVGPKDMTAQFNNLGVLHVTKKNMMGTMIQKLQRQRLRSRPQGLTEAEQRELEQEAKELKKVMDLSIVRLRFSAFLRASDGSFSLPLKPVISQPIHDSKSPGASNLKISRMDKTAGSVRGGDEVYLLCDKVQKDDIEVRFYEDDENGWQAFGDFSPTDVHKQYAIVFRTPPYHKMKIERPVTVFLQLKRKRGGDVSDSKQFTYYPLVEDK

[1] = target: RELA (p65) subunit of heterodimer;p50 subunit (Homo sapiens;Homo sapiens, UniProt Q04206;P19838 1-307;7-356)
[2] = target: RELA (p65) subunit of heterodimer;p52 subunit (Homo sapiens;Homo sapiens, UniProt Q04206;Q00653 1-307;4-332)
RELB subunit;p50 subunit = RELB subunit;p50 subunit (Homo sapiens;Homo sapiens, UniProt Q01201;P19838 120-401;7-356)
RELB subunit;p52 subunit = target: T2, RELB subunit;p52 subunit (Homo sapiens;Homo sapiens, UniProt Q01201;Q00653 120-401;4-332)
T2 sequence 1: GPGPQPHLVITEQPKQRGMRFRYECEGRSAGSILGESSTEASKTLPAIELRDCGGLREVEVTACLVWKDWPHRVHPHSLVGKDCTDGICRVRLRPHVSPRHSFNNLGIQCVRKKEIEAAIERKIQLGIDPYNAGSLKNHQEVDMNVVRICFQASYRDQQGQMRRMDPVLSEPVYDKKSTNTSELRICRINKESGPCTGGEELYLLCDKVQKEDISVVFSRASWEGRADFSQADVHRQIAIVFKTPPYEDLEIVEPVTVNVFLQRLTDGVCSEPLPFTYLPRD
T2 sequence 2: T1 sequence

[3] = target: C-Rel subunit;p50 subunit (Homo sapiens;Homo sapiens, UniProt Q04864;P19838 1-285;7-356)
[4] = target: T3, C-Rel subunit;p52 subunit (Homo sapiens;Homo sapiens, UniProt Q04864;Q00653 1-285;4-332)
T3 sequence 1: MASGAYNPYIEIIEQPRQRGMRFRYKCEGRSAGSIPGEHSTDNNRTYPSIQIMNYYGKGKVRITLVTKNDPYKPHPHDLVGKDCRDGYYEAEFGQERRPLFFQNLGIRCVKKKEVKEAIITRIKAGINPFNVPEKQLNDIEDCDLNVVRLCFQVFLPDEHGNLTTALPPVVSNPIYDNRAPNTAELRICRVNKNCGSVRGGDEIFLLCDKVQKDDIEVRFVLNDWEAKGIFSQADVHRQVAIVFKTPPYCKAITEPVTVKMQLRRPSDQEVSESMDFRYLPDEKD
T3 sequence 2: T1 sequence

Sequence of RELA (p65) subunit of heterodimer;p50 subunit (Q04206 1-307, chain 1 of 2): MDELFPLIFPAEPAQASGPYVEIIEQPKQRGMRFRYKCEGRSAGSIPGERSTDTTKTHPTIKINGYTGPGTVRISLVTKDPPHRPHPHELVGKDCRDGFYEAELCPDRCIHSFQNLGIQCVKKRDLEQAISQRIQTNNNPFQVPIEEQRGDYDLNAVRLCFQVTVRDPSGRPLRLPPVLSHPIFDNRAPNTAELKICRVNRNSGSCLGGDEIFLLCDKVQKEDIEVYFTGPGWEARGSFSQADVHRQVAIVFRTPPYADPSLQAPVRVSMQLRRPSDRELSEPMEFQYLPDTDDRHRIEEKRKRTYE
Sequence of RELA (p65) subunit of heterodimer;p50 subunit (P19838 7-356, chain 2 of 2): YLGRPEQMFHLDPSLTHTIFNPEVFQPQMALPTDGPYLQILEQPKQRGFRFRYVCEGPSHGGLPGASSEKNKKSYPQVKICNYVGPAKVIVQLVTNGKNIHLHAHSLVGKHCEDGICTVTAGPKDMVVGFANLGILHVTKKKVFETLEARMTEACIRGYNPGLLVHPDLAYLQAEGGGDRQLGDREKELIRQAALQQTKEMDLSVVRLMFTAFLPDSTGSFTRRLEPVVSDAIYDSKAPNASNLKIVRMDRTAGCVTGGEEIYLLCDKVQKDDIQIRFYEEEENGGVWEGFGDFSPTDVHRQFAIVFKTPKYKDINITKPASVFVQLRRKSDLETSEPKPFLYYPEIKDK
Sequence of RELARELA (p65 homodimer) (Q04206 1-307): as the sequence (Q04206 1-307, chain 1 of 2) above
Sequence of p50p50 homodimer (P19838 7-356): as the sequence (P19838 7-356, chain 2 of 2) above

Sequence	binding signal (RELARELA (p65 homodimer)) [z-score]	binding signal (p50p50 homodimer) [z-score]	binding signal (p52p52 homodimer) [z-score]	binding signal [1] [z-score]	binding signal [2] [z-score]	binding signal (RELB subunit;p50 subunit) [z-score]	binding signal (RELB subunit;p52 subunit) [z-score]	binding signal [3] [z-score]	binding signal [4] [z-score]
AAAGTCGTCCT	-0.192	-1.25	-0.599	-1.25	-0.839	-0.89	-0.666	-1.18	-0.704
CAGGTTACCCC	0.269	0.178	0.0851	0.345	0.253	0.443	0.629	0.552	0.49
CAAATTACCCT	0.402	1.05	0.802	0.662	0.929	0.64	0.781	0.509	0.784
GGAGAGCTCCT	-0.469	-1.71	-0.711	-1.01	-1.01	-1.17	-1.06	-1.65	-1.07
GAATACATCCT	-0.313	-0.946	-0.677	-0.816	-0.805	-0.977	-0.824	-1.36	-0.87
AGAATGTTCCT	0.037	-1.47	-0.491	-0.64	-0.735	-0.963	-0.948	-1.17	-0.63
GAAGATGCCCC	0.0529	0.407	0.0127	0.599	0.186	0.421	0.376	0.679	0.228
AGATACCCCCT	0.103	1.43	1.19	1.36	1.5	1.38	1.84	1.13	1.24
CGGGGCATCCT	-0.458	0.212	0.516	0.0241	0.306	0.179	0.34	0.188	0.458
AAGTAGTCCCC	0.275	1.21	1	1.09	1.01	1.36	1.04	1.07	0.58
GAGTTGTTCCC	0.34	-0.415	-0.231	-0.188	-0.206	-0.327	-0.463	-0.00411	-0.104
AGATGTTTCCC	1.63	0.332	0.359	0.89	0.674	0.348	0.51	1.05	0.783
AAATGTGCCCC	0.655	-0.0191	0.195	0.499	0.0761	0.0211	0.23	0.81	0.211
AGGTTGGCCCC	-0.789	-0.369	-0.374	-0.277	-0.287	-0.0488	-0.238	-0.00473	0.0517
GAGTATCCCCT	0.0376	1.26	1.26	1.29	1.26	1.28	1.35	0.928	0.943
CGATTGTCCCT	0.353	1.16	1.18	0.871	0.943	1.29	1.27	0.77	0.66
CGGGAAGCCCT	0.636	-0.369	-0.0378	-0.188	0.0317	-0.513	-0.178	-0.133	0.19
AAAAGCCTCCT	-1.11	-1.28	-0.721	-0.959	-1.07	-1.23	-0.999	-1.5	-1.03
AAATTTTTCCC	3.12	1.2	1.17	1.78	1.37	1.03	1.38	1.97	1.31
GAAGTTTCCCC	2.24	1.35	2	2.3	1.99	2.19	2.19	1.89	1.71

Sequence	binding signal (RELARELA (p65 homodimer)) [z-score]	binding signal (p50p50 homodimer) [z-score]	binding signal (p52p52 homodimer) [z-score]	binding signal [1] [z-score]	binding signal [2] [z-score]	binding signal (RELB subunit;p50 subunit) [z-score]	binding signal (RELB subunit;p52 subunit) [z-score]	binding signal [3] [z-score]	binding signal [4] [z-score]
GGGGGCCTCCC	0.3	0.557	2.41	1.24	1.91	1.21	1.09	1	1.46
AAAAAGCTCCT	-0.678	-1.47	-0.675	-1.01	-1.04	-1.17	-1.06	-1.49	-1.07
CGAAGACTCCC	-0.527	-0.307	-0.407	-0.172	-0.618	-0.262	-0.747	-0.657	-0.571
AGAGACACCCC	-0.871	-0.237	-0.229	-0.459	-0.359	-0.257	0.00668	-0.227	-0.484
AAGAAAGCCCT	-0.308	-0.8	-0.426	-0.68	-0.581	-0.838	-0.728	-0.563	-0.671
CGGAACACCCT	-0.222	-0.182	-0.238	-0.453	-0.316	-0.373	-0.287	-0.444	-0.317
CGAAAGGCCCT	-0.835	-0.751	-0.447	-0.366	-0.217	-0.417	-0.6	-0.822	-0.62
AAATGTATCCT	-0.258	-1.3	-0.661	-0.932	-0.782	-0.907	-0.763	-1.32	-0.746
AGGTTTTCCCC	3.11	1.14	3.16	2.17	2.48	2.01	2.3	1.8	2.63
AGATAAGTCCC	0.485	1.11	0.806	1.13	0.806	1.2	0.954	0.899	0.335
GGGGAATTCCC	4.86	2.07	3.41	3.6	3.73	3.87	3.85	3.14	4.19
AGGATTGTCCT	0.256	-1.5	-0.541	-0.736	-0.766	-0.86	-0.821	-1.01	-0.483
GAAGTGGCCCC	-1.02	-0.225	-0.401	-0.503	-0.265	-0.183	-0.112	-0.347	-0.316
CAGAGCTCCCC	-0.432	-0.0564	-0.163	0.0392	-0.211	0.161	-0.0377	0.0629	-0.215
CGGATGGCCCT	-1	-1.09	-0.625	-0.472	-0.684	-0.367	-0.331	-0.715	-0.706
AGAGAGGCCCC	-0.813	-0.259	-0.348	-0.461	-0.565	-0.342	-0.35	-0.436	-0.513
CGGGACTCCCC	1.91	0.81	2.76	1.88	1.9	1.59	1.87	1.93	2.5
CGATACACCCT	-0.54	-0.733	-0.36	-0.642	-0.613	-0.424	-0.507	-0.73	-0.561
AAATTTGCCCT	0.9	-0.198	-0.202	0.0394	-0.125	-0.452	-0.337	0.26	0.00992
GGATTTTCCCC	3.79	1.16	2.75	2.27	2.49	2.15	2.39	1.94	2.19

Sequence	binding signal (RELARELA (p65 homodimer)) [z-score]	binding signal (p50p50 homodimer) [z-score]	binding signal (p52p52 homodimer) [z-score]	binding signal [1] [z-score]	binding signal [2] [z-score]	binding signal (RELB subunit;p50 subunit) [z-score]	binding signal (RELB subunit;p52 subunit) [z-score]	binding signal [3] [z-score]	binding signal [4] [z-score]
CGGGAACTCCT	1.67	0.314	0.181	0.357	0.17	-0.0239	0.0296	0.188	0.424
GGATTTCTCCT	0.534	-0.711	-0.416	-0.294	-0.389	-0.703	-0.78	-0.477	-0.189
AAGGTCCCCCC	-0.0871	1.12	0.844	1.52	1.1	1.51	1.74	1.34	0.964
CAATACATCCC	-0.0719	-0.836	-0.518	-0.774	-0.7	-0.646	-0.575	-0.971	-0.69
AGAAGCTCCCT	-0.425	0.158	-0.322	-0.103	-0.284	-0.0298	-0.239	-0.54	-0.52
GGAGTTCCCCT	2.77	1.14	2.83	2.64	2.79	2	2.29	2.61	3.5
CAAGACCTCCC	-0.906	-1.11	-0.577	-0.688	-0.796	-0.585	-0.626	-0.818	-0.713
AGGGAGTTCCT	0.744	0.856	1.12	0.667	0.798	0.721	0.659	0.315	0.64
CAGATCGTCCT	-0.0967	-1.22	-0.471	-1	-0.796	-0.842	-0.777	-1.17	-0.663
CAATACTTCCT	-0.118	-1.09	-0.562	-0.687	-0.787	-1.04	-0.781	-0.77	-0.829
GGGATAGTCCC	2.07	0.707	2.94	1.82	2.15	1.87	1.6	1.32	1.96
CAGGTACCCCT	-0.0502	0.353	0.356	0.304	0.796	0.548	1.06	0.193	0.274
CGGGTCGTCCT	-0.683	-1.36	-0.504	-0.972	-0.834	-0.864	-0.859	-1.15	-0.64
CAGTAGACCCC	-0.444	-0.398	-0.423	-0.397	-0.485	-0.472	-0.384	-0.501	-0.439
CGAGTTGCCCC	0.677	0.0517	-0.0293	0.542	0.31	0.428	0.407	0.855	0.564
GAAATGCTCCC	-0.193	-0.556	-0.401	-0.482	-0.537	-0.542	-0.819	-0.726	-0.598
CGAAACCCCCT	0.503	1.69	2	2.24	2.14	2.22	2.21	1.52	2.21
GGGGTCATCCT	-0.528	-0.376	-0.115	-0.626	-0.394	-0.425	-0.362	-0.494	-0.0992
GAATAACTCCT	-0.147	-1.37	-0.713	-0.733	-0.946	-0.919	-0.853	-0.82	-0.791
AAGAATTTCCT	1.63	-0.591	-0.35	-0.206	-0.329	-0.672	-0.375	0.0204	-0.227
